Screens as filed in PubChem.
Only some compounds are listed: those with a hit (about 2.3% of all), similar ones and a draw of the others.
EBV LMP1 NFkB – EBV LMP1-driven NF-kappaB luciferase reporter inhibitors, primary screen, cell-based, luminescence, single point. inhibition, % at 12.5 µM. 350,000 compounds, 0.69% hits. LMP1-induced NF-kappaB luciferase reporter cells; in the data active = inhibition above about 41%
Shn3 3UTR inh – reduction of Shn3 3'UTR firefly luciferase signal, primary screen, Schnurri-3 inhibitor project, cell-based, Clone20 osteoblasts, set 2. inhibition, % at 12.5 µM. AID 588674, 2011. Clone20 osteoblast Shn3 3'UTR firefly luciferase, 24 h. 360,000 compounds, 0.52% hits;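 active = mean inhibition of at least 75% with every replicate also reaching 75%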
Jurkat NFkB inh – inhibitors of induced NF-kB luciferase reporter, primary screen, TCR NF-kB activation inhibitor project, cell-based, luminescence, uHTS; Jurkat, PMA/ionomycin-induced NF-kB luciferase reporter; inhibition, % at 4 µM; 330,000 compounds, 0.53% hits; in the data active = inhibition above about 50%
697 NFkB inh – inhibitors of PMA/ionomycin-induced NF-kB reporter, 697 cells, primary screen, B-cell NF-kB inhibitor project, cell-based, luminescence, uHTS; 697 B-cell NF-kB luciferase reporter, 16 h; inhibition, % at 4 µM; 330,000 compounds, 0.33% hits; in the data active = inhibition above about 35%
Gli-Sufu antag – Gli-Sufu pathway antagonists, primary screen, luciferase luminescence, Sufu-KO-LIGHT cells, uHTS; Sufu-KO-LIGHT fibroblasts, Gli luciferase reporter luminescence; inhibition, % at 5 µM; 340,000 compounds, 0.74% hits; AID 588413, 2011;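 active = inhibition above about 55%, limit read from the data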
MITF TRPM1 inh – inhibitors of MITF-dependent TRPM1 promoter reporter, primary screen, cell-based, SK-MEL-5, single point, luciferase; inhibition, % at 12.5 µM; 330,000 compounds, 0.83% hits; SK-MEL-5 TRPM1 promoter luciferase, 24 h;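 active = mean inhibition across replicates of 60% or more, whatever share of single replicates reaches that level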
Jurkat NFkB conf – PMA/ionomycin-induced NF-kB reporter inhibitors, Jurkat retest, confirmation, T-cell NF-kB inhibitor project, cell-based, luminescence, single concentration; Jurkat NF-kB luciferase, 16 h; inhibition, % at 4 µM; AID 435020, 2010; 2,700 compounds, 27% hits; shares compounds with Jurkat NFkB inh;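 active = inhibition reaching about 45% at 4 µM in either replicate, limit read from the data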
Numbers stand for hits; – = inactive; · = no result given.

SMILES	EBV LMP1 NFkB	Shn3 3UTR inh	Jurkat NFkB inh	697 NFkB inh	Gli-Sufu antag	MITF TRPM1 inh	Jurkat NFkB conf
COc1ccc(-c2cc(C(F)(F)F)n3nc(N)nc3n2)cc1	–	–	–	–	–	–	·
COC(=O)C1=C(C)N(C)C(=O)NC1c1ccccc1 (stereo not drawn)	–	–	–	–	–	–	·
Cc1cc(C)n(CC(=O)NC2CCCc3c2cnn3-c2ccccc2F)n1 (stereo not drawn)	–	–	–	–	–	–	·
C=CCNc1ncnc2c1cnn2-c1ccc(OC)cc1	–	–	–	–	–	–	–
CCCCCn1c(CN2CC(C)OC(C)C2)nc2c1c(=O)n(C)c(=O)n2C (stereo not drawn)	–	–	–	–	–	–	·
COc1ccccc1C(=O)Nc1ccc(N2CCCCC2)cc1	–	–	–	–	–	–	–
O=C(NCc1ccc(F)cc1)C1CCN(S(=O)(=O)c2ccc3c(c2)OCCCO3)CC1	–	–	–	–	–	–	·
CC(=O)Nc1ccc(NC(=O)CN(C)CC(=O)Nc2ccccc2Br)cc1	–	–	–	–	–	–	·
C[n+]1c2n(c3ccccc31)N=C(c1cc(C(C)(C)C)c(O)c(C(C)(C)C)c1)CS2	44.7	89.7	52.1	–	88.8	–	–
COc1ccc(OC)c(N(C(=O)c2ccco2)C(C(=O)NC2CCCC2)c2ccc(N3CCOCC3)cc2)c1 (stereo not drawn)	–	–	–	–	–	–	·
COc1ccc2c(Cn3cnc4cc([N+](=O)[O-])ccc4c3=O)cc(=O)oc2c1	–	–	70.4	–	–	–	–
Cc1cc(O)ccc1N/C=C/c1onc(C)c1[N+](=O)[O-]	–	–	–	–	–	–	·
CCCCCC(=O)N[C@@H](c1ccccc1)[C@@H](O)C(=O)O[C@H]1C[C@@]2(O)[C@@H](OC(=O)c3ccccc3)C3[C@](C)(C(=O)[C@H](OC(C)=O)C(=C1C)C2(C)C)[C@@H](O)C[C@H]1OC[C@@]31OC(C)=O (stereo partly drawn)	–	–	71.9	–	–	·	55.5
CCOc1ccc(N/C(N)=N/c2nc(CSc3nnc(C)s3)cc(=O)[nH]2)cc1	–	–	74	–	–	–	50
COc1ccccc1NC(=O)Cc1nnc(SCC(=O)NC2CCCCC2)n1C	–	–	–	–	–	–	·
COc1ccc(-n2nnnc2SCC(=O)Nc2ccc3c(c2)OCCO3)cc1OC	–	–	–	–	–	–	·
Cc1ccc(S(=O)(=O)NCC[C@@]2(C)C3CCC2(C)C(=O)C3)cc1 (stereo partly drawn)	–	–	–	–	–	–	·
COC(=O)c1ccc(NC(=O)COC(=O)C2CCC2)cc1	–	–	–	–	–	–	·
COc1cc(NC(=O)Cc2nn(C)c(=O)c3ccccc23)cc(OC)c1	–	–	–	–	–	–	·
O=c1c2ccccc2oc2ccc(Oc3ccccc3)cc12	–	–	–	–	–	–	–
O=C(CSCCNS(=O)(=O)c1ccccc1)Nc1ccccc1	–	–	–	–	–	–	·
COc1cccc(/C=N/Nc2ccc(C(=O)O)cc2)c1O	83.1	92.3	88.1	–	72.7	105.3	56.8
CN(C)c1ncc(S(=O)(=O)c2ccc(Cl)cc2)c(-c2ccccc2)n1	–	–	–	–	–	–	·
Cc1cc(C)cc(C(=O)Nc2nc3ccccc3[nH]2)c1	–	–	–	–	–	–	·
CCCCCn1ccc(=N)cc1	–	–	–	–	–	–	·
SMILES	EBV LMP1 NFkB	Shn3 3UTR inh	Jurkat NFkB inh	697 NFkB inh	Gli-Sufu antag	MITF TRPM1 inh	Jurkat NFkB conf
CCn1c(-c2cc(C3CC3)nc3ccccc23)n[nH]c1=S	–	–	–	–	–	–	·
CCCN(CC(=O)Nc1ccc(Cl)cc1Cl)C(=O)/C=C/c1cccc([N+](=O)[O-])c1	–	–	–	–	–	–	·
CCC(C)(C)NC(=O)C(c1ccccc1F)N(C(=O)c1ccn[nH]1)c1ccccc1 (stereo not drawn)	–	–	–	–	–	–	·
CCNC(=S)N1CCN(c2ccccn2)CC1	–	–	–	–	–	–	·
CCOc1ccc2oc(C(=O)Nc3cc(C)ccn3)c(C)c2c1	–	–	–	–	–	–	–
COc1cc(/C=C(/C#N)C(=O)Nc2ccccc2)c(Br)cc1OCc1ccc(C(=O)O)cc1	–	–	–	–	–	–	·
CC(C)CC(=O)Nc1ccc2nn(-c3ccccc3)nc2c1	–	–	–	–	–	–	–
COC(=O)C1C(c2ccccc2)NC(=O)NC1(O)C(F)(F)Cl (stereo not drawn)	–	–	–	–	–	–	·
Cc1ccc(CNC(=O)c2ccc(N3CCCC3=O)cc2)cc1	–	–	–	–	–	–	·
COc1cccc(CNC(=O)C(C)n2ccc3cc(S(=O)(=O)N4CCCCCC4)ccc32)c1 (stereo not drawn)	–	–	–	–	–	–	·
COC(=O)c1ccc(-c2ccc(Cl)cc2)nc1C	–	–	–	–	–	–	–
O=S1(=O)C=CC(Nc2cccc(Cl)c2)C1 (stereo not drawn)	–	–	50.3	–	–	–	–
COc1ccccc1NS(=O)(=O)c1cc(NC(=O)c2sccc2C)ccc1N1CCOCC1	–	·	–	–	–	–	·
Cc1ccc(S(=O)(=O)N(C)[C@H]2C[C@H]3c4[nH]c5ccccc5c4CCN3C[C@H]2[C@H](C)O)cc1	·	–	·	·	·	·	·
COc1ccc(NC(=O)/C(Cl)=C(/Cl)S(=O)Cc2ccc(Cl)cc2)cn1 (stereo not drawn)	77.8	96.3	101.3	–	–	93.7	98.9
Cc1nc2ccc(NC(=O)c3ccc(Cl)s3)cc2s1	–	–	–	–	–	–	–
O=c1cc(-c2ccccc2)[nH]c2ccccc12	–	–	55.0	–	–	–	–
CC(C)C(=O)Nc1nc2cc3c(cc2s1)OCO3	–	–	–	–	–	·	·
C(=C\CSc1nnnn1-c1ccccc1)/CSc1nnnn1-c1ccccc1	–	–	–	–	–	–	·
N#C/C(=C\c1ccc(-c2ccc(S(=O)(=O)N3CCOCC3)cc2)o1)C(=O)NC1CC1	–	–	·	·	–	–	·
Cc1ccc(-c2csc(N3CCN(CCCn4c(C(F)(F)F)nc5ccccc54)CC3)n2)cc1	–	–	–	–	–	–	·
COc1ccccc1NC(=O)c1cnc(Nc2ccccc2OC)c2ccccc12	–	–	59.4	–	–	–	–
CC(C)Sc1nc2ccccc2[nH]1	–	–	–	–	–	–	·
NC(=S)c1ncc(C(F)(F)F)cc1Cl	–	–	–	–	–	–	·
CCC1CCCCN1CCCNC(=O)CC1Oc2ccc(C)cc2NC1=O (stereo not drawn)	–	–	–	–	–	–	·
COc1ccc(C(=O)CSc2ccc(-c3ccccc3)nn2)cc1	–	–	–	–	–	–	·
CC(C)(C)[C@H]1COC(=O)[C@H](NC(=O)OCC2c3ccccc3-c3ccccc32)C/C=C\C[C@@H](CC(=O)N[C@H](CO)Cc2ccccc2)C(=O)N1	–	–	–	–	–	–	·
